Consider 26 compounds from PubChem BioAssay AID1080 (Emory University Molecular Libraries Screening Center, 2008).

The campaign covered roughly 1,300 compounds. About 640 (49%) were called active.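 How the source made its calls: active means cAMP induction above 50% in the main assay while under 30% in all four parallel counter assays; inactive means the rest.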 So high a share suggests a set chosen from earlier hits. These entries were drawn from the full list.

A short description of experiment [1]: EP2 hit retest with parallel cAMP counter-assays – cell-based, five parallel assays, C6 glioma, HEK293, counter-screen for EP2 modulator project, confirmation (AID 1080). The following applies: C6 glioma EP2 cells, cAMP HTRF induction. For orientation: The purpose of a counterscreen is to sort out artefacts and off-target activity.
Experiment [2] has as its target Prostaglandin E2 receptor EP2 subtype (Homo sapiens) (UniProt P43116). Described as above. The following applies: C6 glioma EP2 cells, cAMP HTRF induction; stronger effect = higher value; screened at 20 µM (by protocol); percent of 1 uM PGE2 response; plus low (about EC15) PGE2 agonist. A general note: In TR-FRET formats the signal depends on donor and acceptor labels being close together.

[3] abbreviates: measured here: EP4 receptor counter-screen, percent of 1 uM PGE2 response, plus low (about EC15) PGE2 agonist.
Setting [4] is: measured here: beta2 adrenergic HEK293 counter-screen.
The mark [5] stands for this setting: measured here: cAMP conditions counter-screen.
The mark [6] stands for this setting: measured here: parent C6 cells counter-screen.

For `CSc1ncnc2sc(C)c(C)c12`, the cAMP induction in experiment [1] (setting [3]) was 5.89%; in experiment [1] (setting [4]), 2.78%; in experiment [1] (setting [5]), 5.03%; in experiment [1] (setting [6]), 0.0167%; in experiment [2], 42.1% (inactive).
The like results for `CCC(C)(C)c1ccc(OCC(=O)N(C)C)c(C(C)(C)CC)c1` were, in that order, -18%, -18.7%, -1.65%, -11.3% and 18.5% (inactive).
The like results for `CSc1nc2ccccc2c(=O)n1Cc1ccc(F)cc1` were, in that order, 1.87%, 10%, -3.28%, 0.81% and 44.6% (inactive).
The like results for `CC1(C)CC2CC(C)(CN2c2ncnc3ccc(Br)cc23)C1` (stereo not given) were, in that order, -0.537%, -0.287%, 6.56%, 5.43% and 25.7% (inactive).
Turning to `Cc1cc(C#N)c(SCC(N)=O)nc1-c1ccc(F)cc1`, the cAMP induction is 9.53% in experiment [1] (setting [3]); 7.22% in experiment [1] (setting [4]); 2.14% in experiment [1] (setting [5]); -4.05% in experiment [1] (setting [6]); 50.9% (active) in experiment [2].
The like results for `CCOc1ccc(NC(=O)CSc2ncnc3c2sc2ccccc23)cc1` were, in that order, 80.8%, 81.1%, 79.9%, 80.1% and 77.7% (inactive).
The like results for `Cc1ccc(C(=O)c2c(NC(=O)c3ccncc3)sc3c2CCCC3)cc1` were, in that order, 4.56%, -17.1%, 0.45%, 3.43% and 54.2% (active).
The like results for `Cc1ccccc1-c1n[nH]c(=S)n1/N=C/c1ccc(-c2ccccc2Br)o1` were, in that order, 18.4%, 14.3%, 22.4%, 19.4% and 57.9% (active).
As to `COc1c2c(cc3occ(-c4ccc5c(c4)OCO5)c(=O)c13)OC(C)(C)C=C2`, the cAMP induction was -0.877% in experiment [1] (setting [3]); -13.4% in experiment [1] (setting [4]); 2.3% in experiment [1] (setting [5]); 4.12% in experiment [1] (setting [6]); 46.1% (inactive) in experiment [2].
The like results for `Cc1ccc(-n2c(SCC(=O)Nc3ccc4c(c3)OCO4)nnc2-c2ccoc2C)cc1` were, in that order, 7.89%, -0.777%, -1.2%, -1.05% and 40.3% (inactive).
For `Cc1nn2c(c1-c1ccccc1)N=C(c1ccco1)CC2c1ccccc1` (stereo not given), the cAMP induction was -13.9% in experiment [1] (setting [3]); -0.13% in experiment [1] (setting [4]); 0.137% in experiment [1] (setting [5]); 4.52% in experiment [1] (setting [6]); 36.7% (inactive) in experiment [2].
The like results for `O=C(COC(=O)c1ccccc1)Nc1ccccc1Sc1ccccc1` were, in that order, 5.14%, -16.3%, -4.67%, -4.62% and 66.8% (active).
As for `CC1CCN(c2nc3c(c(=O)[nH]c(=O)n3C)n2CCCc2ccccc2)CC1`, the cAMP induction in experiment [1] (setting [3]) is 4.8%; in experiment [1] (setting [4]), -2.72%; in experiment [1] (setting [5]), -1.35%; in experiment [1] (setting [6]), -0.403%; in experiment [2], 42.2% (inactive).
The like results for `CCOC(=O)c1c(N)nn(C(=O)c2ccccc2)c1-c1ccccc1` were, in that order, -2.57%, -8.03%, 0.963%, -2.53% and 53.3% (active).
For the compound `O=c1c2ccccc2nc2n1C1(CCCCC1)Cc1ccccc1-2`, the cAMP induction in experiment [1] (setting [3]) is -3.33%; in experiment [1] (setting [4]), -1.27%; in experiment [1] (setting [5]), 0.00333%; in experiment [1] (setting [6]) it was -4.35%; in experiment [2], 55.1% (active).
The like results for `O=C(Nc1ccccc1N1CCCCC1)c1cccc(F)c1` were, in that order, 20.9%, -8.46%, -6.32%, -1.46% and 54.4% (active).
On to `Oc1ccc(/C=N/N(Cc2ccccc2)c2ccccc2)cc1`, for which the cAMP induction is -13.7% in experiment [1] (setting [3]); -14.9% in experiment [1] (setting [4]); -0.103% in experiment [1] (setting [5]); 2.51% in experiment [1] (setting [6]); 55.2% (active) in experiment [2].
For the compound `COC(=O)C1=C(C)N(C)C(C)=C(C(=O)OC)C1c1cccc(Br)c1`, the cAMP induction in experiment [1] (setting [3]) was -5.89%; in experiment [1] (setting [4]), 5.82%; in experiment [1] (setting [5]), -5.28%; in experiment [1] (setting [6]), 1.49%; in experiment [2] it was 46% (inactive).
`Cc1cccc2cc(CN(Cc3cccs3)C(c3nnnn3C3CCCC3)C(C)C)c(=O)[nH]c12` (stereo not given): the cAMP induction is -2.3% in experiment [1] (setting [3]); -6.33% in experiment [1] (setting [4]); 1.55% in experiment [1] (setting [5]); 3.32% in experiment [1] (setting [6]); 59.5% (active) in experiment [2].
The like results for `CC[C@@H]1Cc2cc(O)ccc2C2=C1c1ccc(O)cc1C[C@H]2CC` were, in that order, -0.0767%, -11.7%, 6.45%, 2.02% and 34.5% (inactive).
Regarding `NC(=O)COc1ccc(C23CC4CC(CC(C4)C2)C3)cc1`, the cAMP induction in experiment [1] (setting [3]) is -2.42%; in experiment [1] (setting [4]), -18.4%; in experiment [1] (setting [5]), 7.34%; in experiment [1] (setting [6]), -0.99%; in experiment [2], 64.6% (active).
The like results for `CCOC(=O)C(CC)Sc1ncnc2c1nnn2-c1ccc(F)cc1` (stereo not given) were, in that order, -7.74%, 17%, 0.993%, 2.03% and 50.7% (active).
The like results for `O=c1cc(N2CCCCC2)c(-c2ccccc2)nn1Cc1cccc(F)c1` were, in that order, -7.11%, -13%, 3.15%, 3.46% and 79.6% (active).
The like results for `COC(=O)c1sc2[nH]c(=S)n(N)c(=O)c2c1C` were, in that order, 68.1%, 67.4%, 67.6%, 66.3% and 70.6% (inactive).
Turning to `O=C(Nc1ccccc1N1CCCCC1)c1ccc2nccnc2c1`, the cAMP induction in experiment [1] (setting [3]) was -20.6%; in experiment [1] (setting [4]) it was -12.3%; in experiment [1] (setting [5]), -1.35%; in experiment [1] (setting [6]), -3.85%; in experiment [2], 56.9% (active).
The like results for `O=c1c2ccccc2c(-c2ccc(Br)cc2)nn1Cc1ccccc1` were, in that order, 4.3%, 8.28%, -3.64%, 0.753% and 72.8% (active).
